Screening results deposited in PubChem by National Center for Advancing Translational Sciences (NCATS).
Pf Dd2 inh: qHTS Primary assay for Inhibitors of Plasmodium falciparum Dd2 growth in vitro; actives 4.3% (n = 120,000); AID 1347417, 2020; Potency, µM (titrated, usually from 28.9 µM), usual class: inhibitors; P. falciparum Dd2 growth, SYBR Green, 72 h; active = well fitted inhibition curve with a large enough effect; note: nearly all actives have a fitted effect of over 65% in size
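Infected erythrocytes (Dd2, 0.3% parasitemia, 2.5% hematocrit final) are added to compound in RPMI-1640/Albumax II medium, grown 72 h at 37C in low oxygen, then lysed with saponin/Triton-X containing SYBR Green and read by fluorescence.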
Each line names hits and unclear results; the compound was inactive in the other large screens; ! = not active in a repeat. Many of the other results were omitted from the sample, so hits are more common in it than they were.

Cc1ccc(-c2cc3c(=O)n(CCNC(=O)Cc4cccc(F)c4)ccn3n2)c(C)c1	none
Cc1ccc(NC(=O)[C@H](CSCc2ccccc2)N2Cc3ccccc3C2=O)cc1	none
O=C1N(Cc2ccccc2)c2ccccc2C12CCN([S+](=O)([O-])c1ccccc1)C2 (stereo not given)	none
O=C(NCc1cccs1)c1nc(-c2ccc(F)cc2)c2cnccn12	Pf Dd2 inh 4µM
COC(=O)Cc1c(C)c2ccc3c(c2oc1=O)CN(Cc1ccc(C)cc1)CO3	Pf Dd2 inh 11.2µM
O=C(c1c[nH]c2ccccc12)N1CCC2(CC1)CN(c1ccncn1)CC2CO (stereo not given)	Pf Dd2 inh 5.6µM
O=C(Nc1cnc(-c2ccccc2)nc1)c1cccc(F)c1	none
CS(=O)(=O)c1ncc(N(Cc2ccccc2)Cc2ccco2)c(C(=O)Nc2cccc(C(F)(F)F)c2)n1	Pf Dd2 inh 6.3µM
O=c1[nH]c(C2CCCN(Cc3ccc(-c4ccccc4)cc3)C2)nc2ccc(F)cc12 (stereo not given)	Pf Dd2 inh 8.9µM!
CCC[C@H]1CN(CCS(C)(=O)=O)C[C@@H]1NC(=O)c1ncoc1CC	none
CCNC(=O)[C@@H]1C[C@@H](NC(=O)Cn2nccc2C)CN1Cc1ccccn1	none
CC(C)[C@@H](C(N)=O)N1CC[C@H]2CN(C(=O)Nc3ccccc3)CC[C@H]2CC1=O	none
CC(C)NC(=O)C1COC2(CCN(C(=O)c3ccc(F)cc3)CC2)N1C(=O)c1ccccc1 (stereo not given)	none
O=C(C1CC(=O)N(c2n[nH]c3cccc(F)c23)C1)N1CCN(c2ccc(F)cc2)CC1 (stereo not given)	none
CC(C)(C)OC(=O)N1CCC(c2c(C(=O)NC3CCN(Cc4ccccc4)CC3)cnn2-c2ccc(F)cc2F)CC1	Pf Dd2 inh 11.2µM
CCOC(=O)C1CCN(C(=O)C2CCc3nc(N4CCN(C(C)=O)CC4)sc3C2)CC1 (stereo not given)	none
Cc1ncoc1C(=O)N1CCCC1C(=O)Nc1cccc(-c2ccc(F)cc2)c1 (stereo not given)	none
CCc1noc(-c2ccn3c(CNC(=O)c4cc5ccccc5[nH]4)nnc3c2)n1	none
Cn1cccc1C(=O)N[C@H]1CCN2C(=O)N(c3cccc(F)c3)C(=O)[C@@H]2C1	none
CCOC(=O)CCc1c(C)nc2c(c(C)nn2-c2ccc(C)cc2)c1C	none
COc1cc(NC(=O)NC(C)c2c(-n3cccc3)sc3c2CCCC3)cc(OC)c1OC (stereo not given)	none
Cc1ccc(C(=O)N(Cc2ccco2)Cc2sccc2C)cc1	none
CCOC(=O)c1cccc(NC(=O)C2CCCN(c3nnc(C)c4c(C)n(-c5ccccc5)nc34)C2)c1 (stereo not given)	none
c1ccc(Nc2cc3c(cn2)NCCN(Cc2ccccn2)C3)cc1	none
CCN1c2cc(C(=O)NCc3cc(F)ccc3F)ccc2C(=O)N2CCCCC21 (stereo not given)	Pf Dd2 inh 4µM
O=C(NC1CCCCC1)c1ccc2c(c1)N(Cc1ccc(F)cc1)C(=O)c1ccccc1S2(=O)=O	none
COc1ccc(NC(=O)c2ccc3c(c2)N(Cc2cccc(Cl)c2)C(=O)c2ccccc2S3(=O)=O)cc1Cl	Pf Dd2 inh 7.9µM
CCc1ccc(CNC(=O)C2CCCN(c3nnc(C)c4c(C)n(-c5ccccc5)nc34)C2)cc1 (stereo not given)	none
Cn1cccc1C(=O)NCC1(C)CCOCC1	none
CC(C)NC(=O)C1COC2(CCN(C(=O)CC(C)(C)C)CC2)N1C(=O)c1ccccc1 (stereo not given)	none
O=C(NCCCc1ccccc1)c1nnn2c1COC(c1ccc(Br)cc1)C2 (stereo not given)	none
COc1ccc(-c2cc(N3CCC(NC(=O)c4cccc(OC(F)(F)F)c4)C3)n[nH]2)cc1 (stereo not given)	none
CC(=O)c1ccc(NC(=O)CC2Nc3cc(C)c(C)cc3NC2=O)cc1 (stereo not given)	Pf Dd2 inh 5µM
O=C1CCN(C(=O)c2ccoc2)CCCCCCN1	none
CCOC(=O)C1=C(CNCc2ccc(Cl)cc2)NC(=O)NC1c1ccccc1 (stereo not given)	none
CSc1ccc(-c2ccc3c(c2)C(=O)N2CCN(C(=O)CCC(=O)O)C[C@@H]2C(=O)N3)cc1	none
CCOC(=O)c1ccc(NC(=O)Cn2ccn3nc4c(c3c2=O)CCCCC4)cc1	none
COC(=O)c1c(NC(=O)c2ccc(S(=O)(=O)N3CCCCC3C)cc2)sc2c1CCN(C(C)C)C2 (stereo not given)	Pf Dd2 inh 11µM
Cc1ccc(-n2nc3c(N4CCCC(C(=O)NCc5ccc(Cl)cc5)C4)nnc(C)c3c2C)cc1 (stereo not given)	none
CC1CCN(C(=O)c2ccccc2OCC2CCCN(C(=O)c3ccncc3)C2)CC1 (stereo not given)	none
Cc1ccc(C(=O)N[C@H]2CO[C@H]3[C@@H]2OC[C@@H]3n2nnnc2Oc2ccccc2)cc1	none
CC(=O)Nc1ccc(CNC2(Cc3cc(CN(C)C)on3)COC2)cc1	none
O=C1CC(c2c(Cl)cccc2Cl)c2c(ccc3ccccc23)N1 (stereo not given)	none
O=C(C1CCCC1)N1CCC(N2C(=O)C(OCC3CC3)C23CCCCC3)CC1 (stereo not given)	none
Cc1cnc(CC2CCN(S(=O)(=O)c3ccccc3)CC2)n1Cc1ccccc1	Pf Dd2 inh 0.562µM
O=C(O)C1=NOC2CN([S+](=O)([O-])c3cccc(C(F)(F)F)c3)CC12 (stereo not given)	none
NC(=O)[C@H](Cc1ccc(O)cc1)NC(=O)C1=C[C@@H](NC(=O)Nc2ccc(OC(F)(F)F)cc2)[C@@H](O)[C@H](O)C1	none
COc1ccc(Cn2c(C3CCN(C(=O)C4CCCCC4)CC3)n[nH]c2=O)cc1	none
CCN1C(=O)CCN(C(=O)C2(c3ccc(OC)cc3)CC2)CC12CCOCC2	none
CCC(=O)N1Cc2ccccc2CC2(CCCN2Cc2cccnc2)C1 (stereo not given)	none
CN(C)C[C@@H]1CN(c2ncccn2)C[C@H]1NS(=O)(=O)c1cccnc1	none
COCC(=O)N1CCC(Oc2ncccc2C(=O)N(C)C)CC1	none
CCN(CC)c1ncccc1CNC(=O)C1CCOC1 (stereo not given)	none
CC(=O)c1cccc(NC(=O)Cn2c(=O)n(-c3ccc(F)cc3)c(=O)c3c2cc(C)n3C)c1	none
CCCC(=O)N1Cc2ccccc2CC2(CCN(CC)C2)C1 (stereo not given)	none
Cc1nc(N2CCCC2)c2c(C(=O)N3CCN(c4ccccc4)CC3)c(C)oc2n1	none
Cc1ccc2c(C)c(C(=O)N3CCOCC(CO)C3)oc2c1 (stereo not given)	none
CCc1nc2c(c(-c3ccc(Cl)cc3)n1)CN(C(=O)COC)CC2	none
Cc1ccc(OCCN(C)Cc2cc(C#CCO)cs2)c(C)c1	none
CC(C)(C)OC(=O)N1CCC(c2c(C(=O)NCCN3CCCC3)cnn2-c2ccc(Cl)cc2)CC1	Pf Dd2 inh 7.1µM
Clc1cc(N2CCN(c3ncccn3)CC2)n2nccc2n1	none
Cc1ccc(-n2c(=O)c3cccnc3n2CC(=O)Nc2ccc(C)cc2Cl)cc1	none
CCOc1ccc(NC(=O)Cn2cc(C(=O)c3ccc(C)c(C)c3)c(=O)c3cc(OC)c(OC)cc32)cc1	none
Cc1ccc(NC(=O)Cn2cccc2-c2nc(-c3ccc(F)cc3)no2)c(Cl)c1	none
CN(Cc1ccc(F)cc1)C1CCc2ccccc21 (stereo not given)	none
COCCCn1c(C)cnc1C1CCN(S(=O)(=O)c2ccccc2)C1 (stereo not given)	none
CN1C(=O)c2ccccc2Sc2ccc(NC(=O)N3CCN(c4ccc(F)cc4)CC3)cc21	Pf Dd2 inh 7.94µM
COc1ccc(C(=O)N2CC(Oc3ccc(-c4nc(-c5ccccc5)no4)cc3)C2)cc1	none
CS(=O)(=O)c1ncc(Cl)c(C(=O)N(Cc2ccc(Cl)cc2)Cc2ccco2)n1	none
O=C(C1CCOCC1)N1CCC(Oc2ccccc2-c2nc(-c3ccccc3)no2)C1 (stereo not given)	none
Cc1ccc(-n2c(C3CCN(C(=O)COc4ccc(Cl)cc4)CC3)n[nH]c2=O)cc1	Pf Dd2 inh 0.891µM
CC1(C(=O)N2CCN(c3ccccn3)CC2)CCCCC(=O)N1 (stereo not given)	none
Cc1ccc(C(=O)NCCn2ccn3nc(-c4cc(C)ccc4C)cc3c2=O)cc1	none
